Sampled rows, rich in hits. Any-hit rate of the full collection: about 0.79%.
Calb biofilm kill – kills Candida albicans biofilms; C. albicans biofilm + clotrimazole, Alamar Blue; inhibition, % at 6 µM; 0.14% of 85,000 active; AID 834;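 active = inhibition above 20%; inactive = inhibition below 20%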;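 note: preformed 24 hr biofilms exposed to compound for 48 hr; 0% = biofilm without compound and 100% = blank killed by clotrimazole plus chlorhexidine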
LYP act – LYP (human) phosphatase activation. Q9Y2R2. recombinant LYP, DiFMUP fluorescence; 0 = plate median, 100 = signal doubled. activation, % at 2 µM. 0.11% of 96,000 active;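 active = activation at 2 µM above a set limit, the mean plus 5 SD, cut at about 37% in these data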
BAP1 inh – blocks human BAP1 ubiquitin-AMC hydrolysis. Q92560. recombinant BAP1, Ub-AMC hydrolysis fluorescence kinetic; stronger effect = lower value. calls only at 20 µM. 0.48% of 72,000 active;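 active = activity remaining at or below 50% of control, provided the compound also passes the data quality filters; inactive = the rest, including low values that fail the filters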;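 note: 100% = DMSO wells rate and 0% = substrate alone blank rate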
sEH act – increases human soluble epoxide hydrolase activity. P34913. purified human sEH enzymatic activity, activator screen. activation, % at 2 µM. 0.04% of 91,000 active. AID 717; in the data active = activation above about 37%
sEH inhibitor – inhibitors of human soluble epoxide hydrolase; inhibition, % at 2 µM; 0.34% of 91,000 active; recombinant human sEH enzymatic activity assay; in the data active = inhibition above about 80%
PTPN22 inh 2 – LYP (human) phosphatase inhibition; recombinant LYP catalytic domain, DiFMUP fluorescence; inhibition, % at 2 µM; 0.21% of 96,000 active; AID 640;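 active = inhibition at 2 µM at or above a set limit, the screen mean plus 3 SD, cut at about 24% in these data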;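 note: 0% = DMSO with enzyme and 100% = enzyme fully blocked by orthovanadate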
BAP1 inh confirm – BAP1 (human) enzyme inhibition, confirmed; shares compounds with BAP1 inh; purified BAP1, Ub-ethyl ester hydrolysis, HPLC; stronger effect = lower value; % of control activity, % at 20 µM; 8% of 310 active; AID 753;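 active = percent of control activity at or below 60%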
Starred values were filed as active, the others as inactive; i = inactive; x = no result shown; + = active, no number.

SMILES	Calb biofilm kill	LYP act	BAP1 inh	sEH act	sEH inhibitor	PTPN22 inh 2	others
CCOC(=O)c1c(-n2c(C)cc(/C=C3/C(=O)NC(=O)N(CC)C3=O)c2C)sc2c1CCCC2	x	6.2	x	7.5	-9.6	-8.4
CCCCn1c(=O)c(C(=O)Nc2nc3ccccc3[nH]2)c(O)c2ccccc21	7.0	x	+	x	x	x
CCN(CC)CCNC(=O)c1c(O)c2ccccc2n(Cc2ccccc2)c1=O	4.4	-1.3	x	2.3	-3.4	5.3
COc1ccccc1/C=N/N=C(/N)N[N+](=O)[O-]	44.4*	-6.8	x	-1.0	-2.0	3.1
CC(O)CNc1ccc([N+](=O)[O-])c2ncccc12 (centres undefined)	x	x	i	x	x	x
NC(Cc1cc(O)c(O)cc1O)C(=O)O (centres undefined)	x	x	+	x	x	x
Cc1cc(OCc2ccccc2F)c2c3c(c(=O)oc2c1)CCCC3	x	x	i	x	x	x
CC(=Nc1ccc2c(c1)CCC2)c1c(O)n(C2CCCCC2)c(=O)[nH]c1=O	-3.9	-6.0	x	-1.9	-0.5	7.0
CCn1nc(-c2cccs2)nc2c(=O)n(C)c(=O)nc1-2	x	x	+	x	x	x	BAP1 inh confirm=93.5
CCOP(=O)(C(NC(=O)c1ccccc1Cl)=C(Cl)Cl)c1ccccc1 (centres undefined)	68.8*	7.6	x	8.1	-5.8	-10.3
CCN(CC)CCCNC(=O)c1c(O)c2ccccc2n(Cc2ccccc2)c1=O	9.8	-21.7	i	-2.1	2.6	24.4*
O=C(c1ccccc1)c1cc(Cl)ccc1N1C(=O)c2cccc([N+](=O)[O-])c2C1=O	x	x	i	x	x	x
CCCCc1nc2ccccc2c(=O)n1-c1ccc(C)cc1	x	x	i	x	x	x
CCOC(=O)c1c(-n2c(C)cc(C=C3C(=O)NC(=S)NC3=O)c2C)sc2c1CCCC2	x	-24.3	x	4.7	-5.8	28.9*
N[C@@H](CCl)C(=O)O	x	x	i	x	x	x
CCC(=Nc1ccc2c(c1)CCC2)c1c(O)n(C2CCCCC2)c(=O)[nH]c1=O	7.0	-5.7	+	2.6	-4.8	4.3	BAP1 inh confirm=83.7

Source: PubChem
